Source: PubChem BioAssay (National Center for Advancing Translational Sciences (NCATS))
Rab9 promoter act: activates the Rab9 promoter | Huh7 Rab9 promoter-luciferase reporter, luminescence, 24 h | Potency, µM (highest dose often 9.22 µM), for the others: top-dose activation, negative = inhibition, most hits filed as activators | 2.8% of 320,000 active | AID 485297; also: % of control where 0% means no effect; nearly all actives have a fitted effect of over 60% in size
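Promoter activation is measured as luciferase luminescence in Huh7 cells stably transfected with a Rab9 promoter–luciferase construct, following 24 h compound exposure at 37 °C and 10 min reagent incubation at ambient temperature.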
FLuc counter: firefly luciferase modulation, counter-screen for miR-21 project. P08659. purified FLuc, Km substrates, luminescence inhibition. Potency, µM (titrated, usually from 57.5 µM), for inactives: at the highest dose activity change, negative = inhibition, most hits filed as inhibitors. 6.9% of 360,000 active. AID 588342;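 also: plate controls were vehicle for no effect and reference inhibitor for full effect; nearly all actives have a fitted effect of over 55% in size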
Target sequence (P08659 whole entry, looked up): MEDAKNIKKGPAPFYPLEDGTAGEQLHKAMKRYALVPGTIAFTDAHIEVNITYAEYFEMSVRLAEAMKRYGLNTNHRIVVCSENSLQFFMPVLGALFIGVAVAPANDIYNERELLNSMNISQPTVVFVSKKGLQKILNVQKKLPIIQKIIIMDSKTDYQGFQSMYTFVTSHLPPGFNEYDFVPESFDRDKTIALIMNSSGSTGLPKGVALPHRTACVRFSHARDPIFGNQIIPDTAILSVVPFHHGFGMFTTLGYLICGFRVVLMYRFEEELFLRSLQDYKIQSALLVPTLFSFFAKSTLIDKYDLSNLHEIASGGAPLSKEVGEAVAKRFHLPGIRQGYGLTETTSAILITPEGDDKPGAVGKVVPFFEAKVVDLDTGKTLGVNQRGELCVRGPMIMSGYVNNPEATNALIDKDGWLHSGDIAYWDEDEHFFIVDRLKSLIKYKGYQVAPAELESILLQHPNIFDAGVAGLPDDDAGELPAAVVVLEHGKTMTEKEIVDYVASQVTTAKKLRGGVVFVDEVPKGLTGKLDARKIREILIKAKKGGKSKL
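Purified P. pyralis luciferase (10nM final) with 10uM D-luciferin and 10uM ATP (Km levels) in 50mM Tris acetate pH 7.5, 10mM Mg acetate, 0.01% Tween-20, 0.05% BSA; qHTS 6-point titration, ~60 µM downward; luminescence read.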
NPC1 prom act: activators of NPC1 promoter | 2.4% of 320,000 active | Huh7 NPC1 promoter luciferase reporter, 24 h | Potency, µM (doses to about 9.22 µM), for inactives: at the top dose activation, usual class: activators | AID 485313; also: % of control where 0% means no effect; nearly all actives have a fitted effect of over 60% in size
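Luminescence from an NPC1 promoter-driven luciferase reporter in stably transfected Huh7 cells was measured after 24 h compound treatment at 37 °C, followed by 10 min ambient incubation with luciferase detection reagent.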
ELG1 DNA repair: blocks ELG1-dependent DNA repair in HEK293T cells. HEK293T ELG1-luciferase reporter, luminescence, 16 h; DNA damage induced by 5-fluorouridine. Potency, µM (highest dose often 46.1 µM), for inactives: at the highest dose activity change, negative = inhibition, most hits filed as inhibitors. 2.3% of 330,000 active. AID 504467; also: % is scaled to controls: 0 for no effect and ±100 for the full control effect; nearly all actives have a fitted effect of over 55% in size
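Quantitative HTS, concentration-response format. 2,000 cells/well co-treated with 5-fluorouridine and compound, 16 hr in 5% CO2 at 37 °C; ONE-Glo luminescence read after 30 min.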
SMN2 splice up: enhancers of SMN2 splice variant expression. HEK293 SMN2-luciferase splicing reporter, luminescence, 30-36 h. Potency, µM (top dose mostly 46.1 µM), for the others: top-dose activity change, positive = activation, hits mostly activators. 2.8% of 210,000 active; also: % of control where 0% means no effect; nearly all actives have a fitted effect of over 55% in size
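HEK293 cells carry an SMN2 […]–luciferase reporter in which exon 7 inclusion puts luciferase in frame. Cells were plated 10-12 h before compound addition, then incubated 30-36 h at 37C. ONE-Glo luminescence was read; sodium butyrate at 4.5 mM final served as control.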
ELG1 genotoxic: induces genotoxicity in HEK293T cells with luciferase-tagged ELG1; Potency, µM (doses to about 46 µM), inactives show top-dose activity change, positive = activation, most hits filed as activators; 1.3% of 330,000 active; HEK293T ELG1-luciferase reporter, luminescence, 16 h; also: % of control where 0% means no effect; nearly all actives have a fitted effect of over 60% in size
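Genotoxicity was scored as increased ELG1-luciferase reporter signal, measured by ONE-Glo luminescence (30 min, room temperature). Compound or vehicle exposure of the HEK293T reporter cells lasted 16 hr at 37°C.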
An asterisk follows results filed as active; ? = inconclusive; / = not tested or not shown; [ ] = another dose, or the depositor's remark. Sampled rows, rich in hits. Any-hit rate of the full collection: about 9.3%. Calls follow the shape of the dose curve; as a rule, active = well fitted curve in the direction sought with a large enough effect; inconclusive = small, poorly fitted or top-dose-only effect, or another doubt; inactive = no such curve, though single readings can be large; an effect the other way counts as inactive or inconclusive. Potency is read from the fitted curve at half-maximal effect.

SMILES	Rab9 promoter act	FLuc counter	NPC1 prom act	ELG1 DNA repair	SMN2 splice up	ELG1 genotoxic
CN(C)/N=C/c1ccc(N2CCOCC2)cc1	2.51µM*	16.9µM*	?	?	?	4.2%
Cc1ccc(NC(=O)CCc2nnc3ccc(N4CCC5(CC4)OCCO5)nn23)nc1	-7.5%	2.7%	0.1%	5.8µM*	/	0.6%
CC(C)(C)C(=O)NC(=S)Nc1cccc(C(=O)O)c1	0.794µM*	19µM*	2.82µM*	?	/	?
O=C(NC1CCc2ccccc21)C1CCN(S(=O)(=O)c2ccc(Cl)cc2)CC1 (configuration not stated)	1.5%	11.8%	-0.7%	-12.7%	-11.8%	-2.9%
O=C(c1ccccc1F)N1CCN(c2cnn(-c3cccc(Cl)c3)c(=O)c2Cl)CC1	-1.9%	1.2%	0.4%	?	-102.9%	-18.0%
NNc1ncnc2c1cnn2-c1ccccc1	0.4%	?	9.7%	-22.6%	-10.7%	-8.5%
C/C(=N\NS(=O)(=O)c1ccc([N+](=O)[O-])cc1)c1ccc(NC(=O)c2ccco2)cc1	4.8%	?	10.8%	?	17.8µM*	?
C/C=C\C=C/C(=O)Nc1cccc(C2=NOC3(C2)C[C@H](C(N)=O)N(C(=O)c2ccc(OC)cc2)C3)c1 (some centres not stated)	-2.0%	15.1µM*	1.6%	14.0%	/	5.0%
COC(=O)CC1c2ccccc2C(Cc2ccc(OC)cc2)C(C)N1C(=O)OC (configuration not stated)	/	/	/	/	-6.2%[9.22 µM]	/
Cc1ccc(C(=O)NCc2ccccc2)cc1Br	3.2%	?	1.4%	23.3%	21.8%	6.1%
Cc1ccccc1Nc1nc(N2CCOCC2)nc(N2CCOCC2)n1	-3.7%	1.1%	1.4%	?	/	-0.4%
O=C(N/N=C/c1ccsc1)C1CC1	11.8%	-9.7%	8.9%	9.1%	/	0.1%
Cc1ccc(S(=O)(=O)c2cnc(SCC(=O)Nc3ccccc3C(F)(F)F)[nH]c2=O)cc1C	/	10.7µM*	/	/	-7.6%	/
O=C(C#Cc1ccccc1)c1ccco1	-44.9%	15.1µM*	-41.5%	?	/	-57.6%
CC(=O)n1cc([C@H]2C=C(C(=O)Nc3ccccc3)O[C@@H](OCc3ccc(CO)cc3)C2)c2ccccc21	1.1%	-1.7%	-2.2%	9.2µM*	/	-11.3%
CCc1c(C)sc2c1CCN(C(=O)Nc1ccccc1C(F)(F)F)C2c1ccccc1 (configuration not stated)	/	2.0%	/	/	/	/
Cc1ccc(NP(=O)(Nc2ccc(C)cc2)Nc2ccc(C)cc2)cc1	-6.6%	-1.1%	0.0%	?	-4.2%	-5.0%
CCOc1ccc(C(=O)NC(=S)Nc2cccnc2)cc1	2.82µM*	?	?	?	?	9.5%
N/C(=N\OC(=O)c1ccccc1Cl)c1ccncc1	4.1%	?	25.6%	23.1µM*	/	-14.6%
COCCNC(=O)c1ccc2c3n(nc2c1)-c1ccccc1CO3	1µM*	3.79µM*	1.12µM*	?	/	?
CN1C(=O)C(C(=O)Nc2ccccc2F)c2ccccc21 (configuration not stated)	3.4%	19µM*	-0.1%	9.3%	8.0%	-1.4%
COc1ccc(-c2nc(Cn3c(SCc4ccccc4F)nc4cccnc43)c(C)o2)cc1	/	13.5µM*	/	/	/	/
COCC(=O)Nc1nc(-c2ccc(-c3ccccc3)cc2)cs1	0.794µM*	?	2.24µM*	?	/	0.2%
C=CCc1ccc(OCCCOc2ccc(C(=O)O)cc2)c(OC)c1	5.3%	10.7µM*	15.3%	?	14.9%	3.4%
Fc1cccc(NC(=S)NC2CCCCCCC2)c1	12.2%	?	7.1%	3.2%	/	-2.2%
O=C(O)c1cccc(Nc2nc(-c3cc4ccccc4oc3=O)cs2)c1	?	6.01µM*	2.82µM*	?	/	?
C/C(=N\Nc1ccc(F)cc1F)c1ccc(N2CCOCC2)cc1	?	15.1µM*	?	?	?	?
C[C@H](CO)N1C[C@H](C)[C@@H](CN(C)S(=O)(=O)c2ccc(F)cc2)Oc2ccc(NC(=O)NC3CCCCC3)cc2C1=O	/	/	/	?	/	-3.2%
